Here are results for six compounds from PubChem BioAssay (NCATS).

The target in test [1] is Lysosomal acid glucosylceramidase (Homo sapiens) (UniProt P04062). Nature of the test: Glucocerebrosidase-p2 (AID 348; in the data active = potency below about 10 µM; note: potency is the fitted concentration of half-maximal effect). The settings on record: purified GBA, blue fluorogenic substrate, 40 min. A digest of the protocol: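 Normal human glucocerebrosidase (0.2 nM) with blue fluorogenic substrate (80 uM final) in citrate/phosphate pH 5.9 with 10mM sodium taurocholate, 0.01% tween-20; 40 min RT, NaOH/glycine stop; fluorescence Ex 365/Em 440; AC50 from a titration from 0.6 nM upwards.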

Test [2] is described as follows: AP1 Signaling Pathway (AID 357).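 Note: ME-180 reporter cells stimulated with EGF at its EC50 level; % is set by controls: 0 for no effect and ±100 for the full control effect.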 The settings on record: ME-180 AP-1-bla reporter, EGF-induced, beta-lactamase ratio, 5 h; at 7.69 µM (top of the series) unless noted. Put shortly:
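AP-1-bla ME-180 cells, Opti-MEM + 0.5% dialyzed FBS, plated overnight 37 °C. Cpd titration + EC50 EGF, 5 h 37 °C. CCF4 2.5 h RT; ex 405, em 460/530 ratio → %activity, AC50.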

Test [3] concerns the target Cytochrome P450 1A2 (Homo sapiens) (UniProt P05177). Nature of the test: p450-cyp1a2 (AID 410; calls by dose curve; note: potency is the fitted concentration of half-maximal effect;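 for activity change, negative = inhibition: -100% = full effect of reference inhibitor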). The settings on record: recombinant CYP1A2, luciferin-ME demethylation, luminescence; series mostly up to 57 µM. Put shortly: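 Read-out is luminescence from luciferin produced by CYP1A2 demethylation of Luciferin-ME (100uM, at Km). Detection reagent stopped the 60 min NADPH-dependent reaction; signals were normalized to 57 uM furafylline.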

Test [4] in a line: NFAT Signaling Pathway (AID 444).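 Note: carbachol stimulus at about its EC50 of 1 µM final; % is set by controls: 0 for no effect and ±100 for the full control effect.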 The note with it: Jurkat NFAT-bla M1, carbachol, beta-lactamase ratio, 5 h; at 7.69 µM (top of the series) unless noted. A digest of the protocol: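 Jurkat cells carrying an NFAT-driven β-lactamase reporter and co-transfected muscarinic M1 receptor were treated with compound plus carbachol (1 uM final, an EC50 level) for 5 h at 37 °C. CCF4 loading followed for 1 h at RT; 460/530 nm ratio gave %activity.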

A short description of test [5]: Stat Signaling Pathway (AID 446).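 Note: ME-180 cervical cancer cells given 40 pM IL-6 alongside compound; SIE-controlled beta-lactamase reporter measured as 460/530 nm FRET emission ratio; % is set by controls: 0 for no effect and ±100 for the full control effect.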 The note with it: ME-180 (cervical carcinoma) SIE beta-lactamase reporter, IL-6 stimulated, 5 h; at 7.69 µM (top of the series) unless noted. Put shortly:
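Compound effects on IL-6-induced STAT reporter activity were measured in ME-180 cells. After overnight culture, cells were co-treated with 40 pM IL-6 for 5 hrs before beta-lactamase substrate loading at room temperature.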

The target in test [6] is Glucocorticoid receptor (Homo sapiens) (UniProt P04150). The test is described as follows: GR-EFC Redistribution (AID 451; calls by dose curve; note: potency is the fitted concentration of half-maximal effect). The settings on record: CHO-K1 GR-EFC translocation, beta-gal luminescence, 2 h. A digest of the protocol:
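CHO-K1 cells stably expressing nuclear-localized β-gal enzyme acceptor and GR fused C-terminally to the enzyme donor fragment; ligand-driven nuclear translocation restores β-gal by complementation. Compounds titrated up to 46 uM final, 2 h at 37 °C; luminescence read.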

Test [7] has as its target Mitogen-activated protein kinase 10 (Mus musculus) (UniProt Q61831). The test is described as follows: JNK3 AlphaScreen Assay (AID 530).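 Note: kinase came from lysate of stimulated human HepG2 cells; % is set by controls: 0 for no effect and ±100 for the full control effect.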 The note with it: JNK3 lysate, c-Jun phosphorylation; series mostly up to 57.1 µM. Put shortly: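 Biotinylated GST-cJun(1-79) served as substrate for JNK3 in HepG2 lysates stimulated with IL-1beta and TNF-alpha. ATP was 10 uM final, pH 7.6. Ser73 phosphorylation was quantified by AlphaScreen (680 nm excitation).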
In general terms: Alpha assays give light when donor and acceptor beads are brought close together.

The target of test [8] is 3',5'-cyclic-AMP phosphodiesterase 4B (Homo sapiens) (UniProt Q07343). Nature of the test: qHTS Assay for Inhibitors of PDE-IV (AID 607; active = well fitted activation curve with a large enough effect in the main read-out, with a control signal flat, not every such curve was filed as active; note: % of control where 0% means no effect). The settings on record: HEK293 ACTOne CNG channel cells, membrane potential fluorescence; series mostly up to 22.9 µM. Put shortly: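 ACTOne HEK293 cells carry a modified cAMP-gated CNG channel and express endogenous PDE4; plated 1000 cells/well, compounds up to 22.9 uM final. Membrane-potential dye fluorescence (ex 535/em 590) was read; parental cells received 10 uM forskolin + 100 uM RO 20-1724.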
In general terms: qHTS replaces the single test concentration by a dilution series.

Test [9] is described as follows: qHTS Assay for Lipid Storage Modulators (AID 1519; calls by dose curve). The settings on record: Drosophila S3 cells, BODIPY lipid droplet/cell ratio, laser cytometry, cells loaded with oleic acid; for activity change, negative = inhibition: at 57.5 µM (top of the series). Put shortly: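 Cells seeded at 5,000 per well were treated with compounds over a concentration series and loaded with oleic acid (400 uM, as added). Lipid droplet fluorescence (488 nm excitation, 500-530 nm channel) was read by laser-scanning cytometry and normalized to 20 uM Triacsin C.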

Test [10] in a line: Primary qHTS for small molecule stabilizers of the endoplasmic reticulum resident proteome: Secreted ER Calcium Modulated Protein (SERCaMP) assay (AID 1508630; active = well fitted curve in the direction sought with a large enough effect; an effect the other way counts as inactive or inconclusive; note: % is set by controls: 0 for no effect and ±100 for the full control effect). The settings on record: SH-SY5Y GLuc-SERCaMP (Gaussia luciferase released on ER calcium loss) secretion, thapsigargin, luminescence; series mostly up to 38.4 µM. A digest of the protocol: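 The SH-SY5Y reporter protocol was run at 3 concentrations up to 38.3 uM (primary) or 11 concentrations (follow-up): 16 h compound, 100 nM thapsigargin for 4 h, then extracellular luciferase luminescence.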

The target in test [11] is Cytochrome P450 2C9 (Homo sapiens) (UniProt P11712). Nature of the test: qHTS Assay for Inhibitors and Substrates of Cytochrome P450 2C9 (AID 883; active = well fitted curve in the direction sought with a large enough effect; an effect the other way counts as inactive or inconclusive; note: % is set by controls: 0 for no effect and ±100 for the full control effect; nearly all actives have a fitted effect of over 60% in size). The settings on record: recombinant CYP2C9, luciferin-H luminescence, 60 min; series mostly up to 57.1 µM. A digest of the protocol:
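A luminogenic readout tracked human CYP2C9 (10nM) converting deoxyluciferin (100uM, at KM) in 25mM KPO4 during 60 min at 37C with regenerated NADPH. Values normalized to 57uM sulphaphenazole as complete inhibition.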

Test [12] has as its target Cytochrome P450 3A4 (Homo sapiens) (UniProt P08684). The test is described as follows: qHTS Assay for Inhibitors and Substrates of Cytochrome P450 3A4 (AID 884; active = well fitted curve in the direction sought with a large enough effect; an effect the other way counts as inactive or inconclusive; note: potency is the fitted concentration of half-maximal effect; nearly all actives have a fitted effect of over 50% in size). The note with it: recombinant CYP3A4, Luciferin-PPXE luminescence; series mostly up to 57.1 µM. Put shortly: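 Luminescent readout of luciferin produced by CYP3A4 (20 nM) dealkylation of Luciferin-PPXE, 25 uM (its KM). NADPH-driven reaction ran 60 min at RT after 10 min compound preincubation; data scaled to 57 uM ketoconazole as 100% inhibition.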

Test [13] has the same target. Nature of the test: qHTS Assay for Activators of Cytochrome P450 3A4 (AID 885; active = well fitted curve in the direction sought with a large enough effect; an effect the other way counts as inactive or inconclusive; note: nearly all actives have a fitted effect of over 65% in size). The note with it: recombinant CYP3A4, Luciferin-PPXE luminescence, 60 min; series mostly up to 57.1 µM. Put shortly:
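CYP3A4 activity: Luciferin-PPXE O-dealkylation, 25uM substrate, 200mM KPO4, RT throughout. Read-out is luciferase luminescence; higher values reflect activation.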

For test [14], the target named is Cytochrome P450 2D6 (Homo sapiens) (UniProt P10635). Nature of the test: qHTS Assay for Inhibitors and Substrates of Cytochrome P450 2D6 (AID 891; active = well fitted curve in the direction sought with a large enough effect; an effect the other way counts as inactive or inconclusive;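 note: luciferin methyl ether substrate demethylated by CYP2D6 with NADPH regeneration; % is set by controls: 0 for no effect and ±100 for the full control effect; nearly all actives have a fitted effect of over 60% in size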). The settings on record: recombinant CYP2D6, luciferin-ME EGE luminescence; series mostly up to 57.1 µM. A digest of the protocol: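 Luminescent read-out of luciferin formed by 5 nM human CYP2D6 demethylating 30 uM Luciferin-ME EGE (Km level) over 60 min at room temperature after NADPH regeneration addition. Data normalized to full inhibition by 1.43 uM quinidine.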

The mark [15] stands for this setting: measured here: cell count channel max response.
Where [16] appears, read: measured here: lipid channel max response.

Results filed as inconclusive are left out. Activity calls are given as the source filed them. Unless noted, calls come from the whole dose curve; as a rule, active = well fitted curve in either direction with a large enough effect (not every such curve was filed as active); inconclusive = small, poorly fitted or top-dose-only effect, or another doubt; inactive = flat fitted curve, though single readings scatter.

Sequence of Glucocorticoid receptor (Homo sapiens) (P04150 whole entry, looked up, the tested form may be a part): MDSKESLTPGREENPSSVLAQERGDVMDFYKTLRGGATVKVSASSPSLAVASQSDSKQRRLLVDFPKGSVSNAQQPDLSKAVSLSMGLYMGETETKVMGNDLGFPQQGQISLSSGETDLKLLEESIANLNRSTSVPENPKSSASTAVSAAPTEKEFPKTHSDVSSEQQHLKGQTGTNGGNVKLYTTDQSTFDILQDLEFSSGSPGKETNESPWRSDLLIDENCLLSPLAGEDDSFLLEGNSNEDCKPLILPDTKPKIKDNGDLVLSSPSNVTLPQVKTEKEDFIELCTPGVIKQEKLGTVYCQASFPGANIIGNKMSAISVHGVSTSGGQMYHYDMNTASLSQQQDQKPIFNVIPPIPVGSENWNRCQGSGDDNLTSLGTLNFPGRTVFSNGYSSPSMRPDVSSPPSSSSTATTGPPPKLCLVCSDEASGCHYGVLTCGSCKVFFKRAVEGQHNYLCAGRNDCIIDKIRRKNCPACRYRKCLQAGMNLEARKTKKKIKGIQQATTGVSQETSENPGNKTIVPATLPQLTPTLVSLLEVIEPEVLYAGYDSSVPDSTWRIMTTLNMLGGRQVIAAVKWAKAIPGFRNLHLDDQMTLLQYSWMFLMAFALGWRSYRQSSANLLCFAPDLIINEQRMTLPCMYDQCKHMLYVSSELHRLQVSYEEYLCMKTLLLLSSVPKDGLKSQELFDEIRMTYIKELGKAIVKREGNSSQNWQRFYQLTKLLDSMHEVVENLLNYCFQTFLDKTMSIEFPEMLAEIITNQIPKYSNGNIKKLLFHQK
Sequence of Cytochrome P450 1A2 (Homo sapiens) (P05177 whole entry, looked up): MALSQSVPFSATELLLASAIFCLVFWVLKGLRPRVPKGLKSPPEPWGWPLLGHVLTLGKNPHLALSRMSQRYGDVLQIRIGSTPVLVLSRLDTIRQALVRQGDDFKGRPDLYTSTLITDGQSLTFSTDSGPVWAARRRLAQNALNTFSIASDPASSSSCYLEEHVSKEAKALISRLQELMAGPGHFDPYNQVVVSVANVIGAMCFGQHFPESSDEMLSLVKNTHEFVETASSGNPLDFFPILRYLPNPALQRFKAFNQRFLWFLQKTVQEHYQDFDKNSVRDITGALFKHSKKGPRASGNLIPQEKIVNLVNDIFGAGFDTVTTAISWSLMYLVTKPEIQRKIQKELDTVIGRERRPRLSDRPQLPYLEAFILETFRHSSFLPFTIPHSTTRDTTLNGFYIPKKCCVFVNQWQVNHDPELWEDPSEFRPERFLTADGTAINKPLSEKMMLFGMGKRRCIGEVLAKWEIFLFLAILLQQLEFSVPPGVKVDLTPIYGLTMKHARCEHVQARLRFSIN
Sequence of Lysosomal acid glucosylceramidase (Homo sapiens) (P04062 whole entry, looked up): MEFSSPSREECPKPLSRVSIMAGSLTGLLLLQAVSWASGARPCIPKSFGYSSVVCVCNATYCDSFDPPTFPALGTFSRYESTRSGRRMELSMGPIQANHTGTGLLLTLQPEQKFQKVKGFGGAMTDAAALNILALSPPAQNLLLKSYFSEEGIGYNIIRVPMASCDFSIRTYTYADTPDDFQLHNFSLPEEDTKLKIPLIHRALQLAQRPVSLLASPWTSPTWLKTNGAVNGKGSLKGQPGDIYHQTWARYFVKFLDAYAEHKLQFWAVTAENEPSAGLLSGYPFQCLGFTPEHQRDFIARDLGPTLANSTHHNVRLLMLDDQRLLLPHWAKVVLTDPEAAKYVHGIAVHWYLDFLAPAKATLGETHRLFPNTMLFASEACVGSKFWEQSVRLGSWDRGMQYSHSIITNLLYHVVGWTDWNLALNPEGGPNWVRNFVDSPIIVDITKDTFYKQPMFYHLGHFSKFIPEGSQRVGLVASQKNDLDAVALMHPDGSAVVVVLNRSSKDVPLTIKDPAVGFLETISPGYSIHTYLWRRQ
Sequence of 3',5'-cyclic-AMP phosphodiesterase 4B (Homo sapiens) (Q07343 whole entry, looked up): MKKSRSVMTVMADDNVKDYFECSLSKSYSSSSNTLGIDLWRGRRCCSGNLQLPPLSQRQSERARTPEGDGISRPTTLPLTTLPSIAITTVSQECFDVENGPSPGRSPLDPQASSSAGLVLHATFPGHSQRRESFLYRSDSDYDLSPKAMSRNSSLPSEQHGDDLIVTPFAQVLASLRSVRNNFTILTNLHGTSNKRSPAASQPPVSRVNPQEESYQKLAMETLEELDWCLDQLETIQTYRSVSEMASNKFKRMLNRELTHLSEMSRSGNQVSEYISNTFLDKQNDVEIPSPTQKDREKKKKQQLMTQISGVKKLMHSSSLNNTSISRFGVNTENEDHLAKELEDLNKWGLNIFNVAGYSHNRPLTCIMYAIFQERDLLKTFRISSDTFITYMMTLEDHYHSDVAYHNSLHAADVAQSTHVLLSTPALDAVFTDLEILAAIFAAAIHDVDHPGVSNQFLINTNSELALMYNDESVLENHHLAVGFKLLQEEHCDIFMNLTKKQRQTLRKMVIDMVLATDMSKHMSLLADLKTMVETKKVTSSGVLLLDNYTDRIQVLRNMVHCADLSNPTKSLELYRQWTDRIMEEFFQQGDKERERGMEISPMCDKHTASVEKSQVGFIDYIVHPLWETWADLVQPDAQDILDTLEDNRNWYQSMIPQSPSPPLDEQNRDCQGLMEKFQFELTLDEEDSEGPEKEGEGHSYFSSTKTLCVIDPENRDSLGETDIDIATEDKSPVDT
Sequence of Cytochrome P450 3A4 (Homo sapiens) (P08684 whole entry, looked up): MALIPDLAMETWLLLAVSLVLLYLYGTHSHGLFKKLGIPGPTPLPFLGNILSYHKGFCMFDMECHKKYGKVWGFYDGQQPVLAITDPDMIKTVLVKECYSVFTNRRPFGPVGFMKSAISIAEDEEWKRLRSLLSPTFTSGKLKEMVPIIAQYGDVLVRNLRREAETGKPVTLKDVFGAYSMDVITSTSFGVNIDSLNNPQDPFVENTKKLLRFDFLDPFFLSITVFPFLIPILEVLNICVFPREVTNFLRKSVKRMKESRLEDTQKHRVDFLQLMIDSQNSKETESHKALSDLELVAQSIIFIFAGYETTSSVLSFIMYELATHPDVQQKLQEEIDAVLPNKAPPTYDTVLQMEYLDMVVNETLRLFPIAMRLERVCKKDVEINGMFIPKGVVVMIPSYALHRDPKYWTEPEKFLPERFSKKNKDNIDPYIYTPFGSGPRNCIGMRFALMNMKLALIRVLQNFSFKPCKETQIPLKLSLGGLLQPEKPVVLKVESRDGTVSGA
Sequence of Cytochrome P450 2D6 (Homo sapiens) (P10635 whole entry, looked up): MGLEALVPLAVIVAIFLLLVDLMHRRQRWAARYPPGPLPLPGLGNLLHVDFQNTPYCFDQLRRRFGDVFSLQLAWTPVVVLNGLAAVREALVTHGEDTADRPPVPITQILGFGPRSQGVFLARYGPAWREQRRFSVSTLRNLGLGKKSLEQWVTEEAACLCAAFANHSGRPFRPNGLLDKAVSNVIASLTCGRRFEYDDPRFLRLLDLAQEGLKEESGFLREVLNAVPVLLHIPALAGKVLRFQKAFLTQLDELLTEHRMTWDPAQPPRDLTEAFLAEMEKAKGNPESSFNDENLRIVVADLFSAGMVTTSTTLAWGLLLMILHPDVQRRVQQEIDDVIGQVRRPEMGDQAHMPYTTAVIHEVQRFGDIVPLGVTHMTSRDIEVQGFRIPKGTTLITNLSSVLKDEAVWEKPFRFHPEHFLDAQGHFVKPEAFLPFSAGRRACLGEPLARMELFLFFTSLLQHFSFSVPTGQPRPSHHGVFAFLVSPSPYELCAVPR
Sequence of Cytochrome P450 2C9 (Homo sapiens) (P11712 whole entry, looked up): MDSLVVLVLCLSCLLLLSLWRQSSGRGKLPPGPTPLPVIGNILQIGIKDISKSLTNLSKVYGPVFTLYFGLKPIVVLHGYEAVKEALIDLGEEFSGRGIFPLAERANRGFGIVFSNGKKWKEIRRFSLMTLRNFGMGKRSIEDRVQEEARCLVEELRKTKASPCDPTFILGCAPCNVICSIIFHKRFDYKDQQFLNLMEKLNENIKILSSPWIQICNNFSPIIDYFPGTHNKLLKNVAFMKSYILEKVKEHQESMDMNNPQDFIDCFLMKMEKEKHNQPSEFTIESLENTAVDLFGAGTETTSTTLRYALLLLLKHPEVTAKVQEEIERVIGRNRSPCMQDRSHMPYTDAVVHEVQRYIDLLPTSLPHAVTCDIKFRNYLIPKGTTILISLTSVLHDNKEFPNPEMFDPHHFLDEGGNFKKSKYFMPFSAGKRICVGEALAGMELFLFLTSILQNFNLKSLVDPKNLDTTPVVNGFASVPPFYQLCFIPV

For the compound `CC(C)NC(=O)N1CC2(CCN(S(=O)(=O)c3ccccc3)CC2)C1`, the Potency in test [1] was > 11.4 µM (inactive); in test [6], > 46 µM (inactive). The activity change, negative = inhibition in [2] is -9.04% (inactive); in [4] it was 21.2% (inactive); in test [9], -7.9% (inactive). Besides, the Potency entry in [3], in [8] and in test [10] was “inactive” each time. In addition, in [5], the activity, negative = inhibition was -0.15% (inactive). Further, the compound was called inactive in [7]. The max response is 3.88% in test [9] (setting [15]) and -2.51% in [9] (setting [16]).
Consider `O=C(c1ccco1)N1CCC2(CC1)CCN(c1ccccc1)CC2`, for which the Potency in test [1] was > 11.4 µM (inactive); in [6] it was > 46 µM (inactive). For the same compound, the activity change, negative = inhibition is 2.89% (inactive) in [2], -1.84% (inactive) in test [4] and 1.71% (inactive) in test [9]. The Potency result in test [3], in [8] and in test [10] was “inactive” each time. Moreover, the activity, negative = inhibition in test [5] was -6.6% (inactive). The result in [7] was inactive. For the same compound, the max response was 23.3% in test [9] (setting [15]) and 29.9% in [9] (setting [16]).
On to `COC(=O)N1CCC[C@@]2(CCN(c3ccncc3)C2)C1`, for which the Potency in [1] was > 11.4 µM (inactive); in [6], > 46 µM (inactive); in test [12] it was 3.98 µM (active). The activity change, negative = inhibition is -7.07% (inactive) in [2], -14.4% (inactive) in test [4] and 4.92% (inactive) in [9]. The Potency result in test [3], in test [8], in test [11], in test [13], in test [14] and in test [10] was “inactive” each time. Moreover, the activity, negative = inhibition in [5] was -2.36% (inactive). Further, in [7], the outcome was inactive. Also, the max response in [9] (setting [15]) stood at 18.5%; in test [9] (setting [16]) it was 26.2%.
Take `COCC(=O)N1CCC2(CC1)CN(C(=O)Nc1ccc(OC)cc1)C2`: the figures for the Potency in test [1] and in test [6] were > 11.4 µM (inactive) and > 46 µM (inactive), respectively. The activity change, negative = inhibition is -2.15% (inactive) in test [2], 21.1% (inactive) in [4] and 3.11% (inactive) in [9]. The Potency result in test [3], in test [8] and in test [10] was “inactive” in each case. In addition, in [5], the activity, negative = inhibition was 2.17% (inactive). Besides, the call in [7] was inactive. The max response in test [9] (setting [15]) is 23%; in [9] (setting [16]), 29.3%.
For `CS(=O)(=O)N1CCC2(CC1)CN(C(=O)Nc1ccccc1)C2`, the results for the Potency in test [1] and in test [6] were > 11.4 µM (inactive) and > 46 µM (inactive), respectively. The figures for the activity change, negative = inhibition in test [2], in test [4] and in test [9] were -5.74% (inactive), 11.2% (inactive) and 4.59% (inactive), respectively. Besides, the Potency result in test [3], in test [8] and in [10] was “inactive” in each case. For the same compound, the activity, negative = inhibition in [5] was 8.65% (inactive). In addition, in [7], the call was inactive. In addition, the max response worked out at 6.27% in [9] (setting [15]) and 16.7% in test [9] (setting [16]).
Turning to `O=C(c1csnn1)N1CCC[C@@]2(CCN(c3ncccn3)C2)C1`, the Potency is > 11.4 µM (inactive) in [1], 12.6 µM (active) in [3] and > 46 µM (inactive) in test [6]. Also, the activity change, negative = inhibition was -0.372% (inactive) in [2], 8.43% (inactive) in test [4] and 7.22% (inactive) in test [9]. Further, in [5], the activity, negative = inhibition was 1.56% (inactive). For the same compound, the call in test [7] was inactive. Also, the Potency result in [8] and in [10] was “inactive” in each case. Further, the max response in test [9] (setting [15]) worked out at 8.99%; in test [9] (setting [16]), 21.1%.
